TDP1 cell CPT = growth inhibition of DT40 Tdp1-/-;hTDP1 cells with camptothecin (screen for TDP1 inhibitors); Potency, µM (top dose mostly 46.2 µM), without a hit: at the top dose activity change, negative = growth inhibition, usual class: inhibitors; chicken DT40 Tdp1-/-;hTDP1 cells + 20 nM CPT, ATP luminescence, 48 h; 12% of 420,000 active; AID 686979; also: potency is read from the fitted curve at half-maximal effect; % is scaled to controls: 0 for no effect and ±100 for the full control effect; nearly all actives have a fitted effect of over 55% in size
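Cell growth measured by CellTiter-Glo luminescence after a minimum 48 h, 37 C compound exposure with 20 nM CPT in Tdp1-knockout DT40 cells stably expressing hTDP1, seeded 400/well; qHTS titration format.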
MCF10A rereplic = inducers of DNA re-replication in MCF 10A breast cells | Potency, µM (top dose mostly 46.1 µM), for inactives: at the highest dose activity, positive = re-replication, usual class: activators | 2.9% of 350,000 active | AID 624296 | MCF 10A DNA re-replication, Hoechst nuclear intensity, 48 h; also: potency is read from the fitted curve at half-maximal effect; % of control where 0% means no effect; nearly all actives have a fitted effect of over 50% in size
DT40 TDP1 no CPT = qHTS for Inhibitors of human tyrosyl-DNA phosphodiesterase 1 (TDP1): qHTS in cells in absence of CPT; Potency, µM (titrated, usually from 46.2 µM), for the others: at the top dose activity change, negative = growth inhibition, hits mostly inhibitors; DT40 Tdp1-/- hTDP1 cells, no CPT, ATP luminescence, 48 h; 15% of 420,000 active; also: potency is read from the fitted curve at half-maximal effect; % is scaled to controls: 0 for no effect and ±100 for the full control effect; nearly all actives have a fitted effect of over 55% in size
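Chicken DT40 Tdp1-/- cells complemented with human TDP1, screened without camptothecin (DMSO vehicle only), 400 cells/well. Compounds pin-transferred, cells incubated at 37 °C for at least 48 hr. Growth read as ATP-dependent luminescence (CellTiter-Glo, 30 min at RT).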
IL1B secr inh = inhibitors of inflammasome signaling (IL-1 beta secretion); 4.7% of 360,000 active; THP-1 LPS/ATP IL-1B secretion, AlphaLISA, 16 h; hits give low values; activity change, % at 57.5 µM; in the data active = activity change below about -50%; inconclusive = mostly about -30% to -49%; also: % is scaled to controls: 0 for no effect and ±100 for the full control effect
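Secreted IL-1B measured by AlphaLISA bead assay after 16 h compound exposure of THP-1 cells; compounds (final up to 57.5 uM) added 1 h before LPS (250 ng/mL) and ATP (1.25 mM) stimulation; lower signal means less secretion.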
SW480 rereplic = inducers of DNA re-replication in SW480 colon cancer cells; SW480 DNA re-replication, Hoechst DNA content imaging, 48 h; AID 624297; Potency, µM (titrated, usually from 46.1 µM), without a hit: top-dose re-replication activation, hits mostly activators; 1.8% of 340,000 active; also: potency is read from the fitted curve at half-maximal effect; % of control where 0% means no effect; nearly all actives have a fitted effect of over 55% in size
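Hoechst fluorescence of nuclei (405 nm excitation, 500-530 nm emission) measured by plate-scanning imager after 48 hr compound exposure at 37 C; re-replication scored as increased number of nuclei with elevated intensity.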
Chronic BCR inh = blocks chronic active B-cell receptor signaling | ABC-DLBCL IkBa-CBG/CBR reporter, luminescence ratio, 4 h | Potency, µM (series often up to 46.1 µM), for the others: at the highest dose activity change, negative = inhibition, usual class: inhibitors | 0.05% of 340,000 active | AID 493014; active = well fitted inhibition curve with a large enough effect in the signal ratio, with a control signal flat, not every such curve was filed as active; inconclusive = small, poorly fitted or top-dose-only effect, or effect the other way, or a change in a side signal; the % refers to the signal ratio;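 also: potency is read from the fitted curve at half-maximal effect; plate controls were basal doxycycline-induced cells for no effect and cells given 10 µM MG132 for full effect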
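Doxycycline induced both beetle luciferases in TMD8 lymphoma cells; IKK-driven degradation limits the IkappaBalpha-fused green signal, while red luminescence normalises for cell number and nonspecific effects. Compounds tested up to 46 uM, 4 hrs.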
* marks the source's active call; other numbers are inactive results; ? = inconclusive; / = no result given; ! = not active in a repeat; [ ] = dose if it differs, or a comment. An excerpt weighted towards active compounds, which were near 19% of everything screened. Unless noted, calls follow the shape of the dose curve; as a rule, active = well fitted curve in the direction sought with a large enough effect; inconclusive = small, poorly fitted or top-dose-only effect, or another doubt; inactive = no such curve, though single readings can be large; an effect the other way counts as inactive or inconclusive.

SMILES	TDP1 cell CPT	MCF10A rereplic	DT40 TDP1 no CPT	IL1B secr inh	SW480 rereplic	Chronic BCR inh
Cc1cc(NC(=O)CS(=O)(=O)c2cn(Cc3ccccc3Cl)c3ccccc23)no1	?	?	?	-12	12%	?
COc1cccc(C(=O)NCCS(=O)(=O)NCCCc2ccccc2)c1	-20%	-5%	-16%	0	-3%	-9%
O=S(=O)(NCCOc1ccccc1F)c1cccc(Br)c1	-14%	4%	0%	22	-14%	5%
Cc1cc(NCc2ccccc2)nc(-c2ccccc2O)n1	?	?	?	-6	-4%	15%
Cc1sc2nc3ccc(NCc4ccco4)nn3c(=O)c2c1C	?	?	21µM*	-8	?	6%
CCOC(=O)[C@]12CCC=C1N(CCC1=CCCCC1)C(=O)[C@H](CC(=O)NCc1ccccc1)C2	?	/	?	-1	/	/
CCCc1ccc(S(=O)(=O)N2CCN(C(=O)CN3C(=O)NC(C)(C4CC4)C3=O)CC2)cc1 (centres undefined)	-6%	/	-22%	-24	/	/
CCOc1ccc(/C=C(\C)C(=O)c2c(C)cc(C)[nH]c2=O)cc1	-4%	-1%	3%	-16	-2%	0%
CCCc1nc2c3ccccc3ccn2c1Cc1cccc(F)c1	?	/	?	0	/	/
CCn1c(SCC(N)=O)nnc1-c1cc2c(C)nn(-c3ccccc3)c2s1	?	3%	29µM*	16	-7%	?
Cc1ccc(CNC(=O)CNC(=O)c2ccc(Br)o2)cc1	-17%	0%	2%	75	-2%	3%
OC(CNC1CCCc2ccccc21)COc1c(Cl)cccc1Cl (centres undefined)	?	?	?	-101*	?	?
O=C(NCc1ccccc1)C(c1ccc(-c2ccccc2)cc1)N1CCN(CCN2CCOCC2)CC1 (centres undefined)	16µM*	/	21µM*	-20	/	/
CC(=O)c1ccc(N2CCN(C(=O)c3ccc4c(c3)OCO4)CC2)cc1	?	5%	?	0	-8%	-1%
CCCCOc1cccc(/C=N/NC(=O)c2csc(C)c2C)c1	?	?	23µM*	?	2%	?
CCCCc1ccc(NC(=O)CSc2nc(=O)n(CCN3CCOCC3)c3c2CCC3)cc1	9%	20%	-22%	-70*	-4%	9%
COCCCNc1c2c3c(cccc3[nH]c1=O)C(=O)c1ccccc1-2	15µM*	15µM*	16µM*	13	18µM*	?
c1ccc2c(c1)[nH]c1c3ccccc3sc21	-24%	6%	?	0	-4%	?
O=C(NCC1CCCO1)C(c1cccs1)N(C(=O)Cn1nnc(-c2cccs2)n1)C1CCCC1 (centres undefined)	-17%	3%	-12%	-27	11%	7%
c1ccc(-c2onc(-c3ccco3)c2-c2ccc3c(c2)OCO3)cc1	10µM*!	3%	11µM*!	-9	15%	12%
Cc1ccc(S(=O)(=O)N2CCCC2)cc1C(=O)Nc1ccc(-n2cnnn2)cc1	?	0%	-29%	21	-1%	0%
COc1ccc(OC)c(-c2nnc3n(Cc4ccc(C)cc4)c(=O)c4ccccc4n23)c1	10µM*	/	18µM*	/	/	/
C[C@H](NC(=O)C1CC(=O)N(c2ccc3c(c2)OCO3)C1)C(=O)NC1CCCCC1 (some centres undefined)	?	14%	?	-20	9%	2%
O=C(Nc1ccncc1)Nc1ccc(Cl)cc1Cl	18µM*	3%	?	/	9%	3%
Cc1nnc(SCC(=O)Nc2cc(C(C)(C)C)nn2-c2ccccc2)s1	-10%	?	-28%	3	-1%	?
SMILES	TDP1 cell CPT	MCF10A rereplic	DT40 TDP1 no CPT	IL1B secr inh	SW480 rereplic	Chronic BCR inh
COc1cc(OC)c(-c2nnc3n(CCc4ccccc4)c(=O)c4ccccc4n23)cc1OC	/	/	/	/	/	2%
CC(C)Cc1ccc(-c2cc3nc(NCCc4ccc(S(N)(=O)=O)cc4)ccn3n2)cc1	23µM*	/	12µM*	31	/	/
O=C1NC[C@@H](CCCCN2C[C@H](Cc3ccc(O)cc3)N(Cc3ccccc3)C(=O)C2=O)N(Cc2ccccc2)C1=O	-8%	/	-5%	-1	/	/
COc1ccc(CCNC(=O)CSc2nnc(-c3ccc(C)cc3)c(-c3ccc(C)cc3)n2)cc1OC	?	/	16µM*	/	/	?
CCc1ccc(NC(=O)CSc2nc(=O)n(CCCN3CCOCC3)c3c2CCC3)cc1	7%	?	-15%	-3	?	9%
Cc1ccc(-n2c(C)nc3c(cnn3-c3ccccc3)c2=O)cc1	/	/	/	/	/	-13%
COc1ccc(OC)c(CCNC(=O)c2c3c(nc4ccccc24)C(=O)N(C2CCCCC2)C3)c1	?	/	18µM*	/	/	/
COc1cc(CN2CCN(Cc3ccc(SC)cc3)CC2)cc(OC)c1O	-21%	4%	-18%	14	-25%	4%
COc1cc2c(cc1OC)C(COc1ccc3c(C)cc(=O)oc3c1)N(C(=O)c1ccccc1F)CC2 (centres undefined)	?	/	21µM*	/	/	/
COc1ccccc1CCNC(=O)C(C)Sc1nc(-c2ccccc2)cc(C(F)(F)F)n1 (centres undefined)	16µM*	/	15µM*	/	/	/
O=C(Nc1nc2ccc(S(=O)(=O)N3CCCC3)cc2s1)c1cccc(F)c1	?	/	12µM*	/	/	/
CCOC(=O)C1=C[C@@H](C(C)(C)C)N(S(=O)(=O)c2ccc(C)cc2)[C@H]1c1ccc(Cl)c(Cl)c1	16µM*	/	23µM*	25	/	/

Screens from PubChem BioAssay.
